Bioassay records as filed in PubChem.
TDP1 cell noCPT: qHTS for Inhibitors of human tyrosyl-DNA phosphodiesterase 1 (TDP1): qHTS in cells in absence of CPT; DT40 Tdp1-/- hTDP1 cells, no CPT, ATP luminescence, 48 h; Potency, µM (highest dose often 46.2 µM), actives largely listed as inhibitors; 420,000 tested, 15% active; also: nearly all actives have a fitted effect of over 55% in size
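Stably hTDP1-transfected Tdp1-null chicken DT40 cells were treated with library compounds minus camptothecin and grown for at least 48 hr at 37 °C, after which cellular ATP was quantified by luminescence.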
KAT2A inh: qHTS Assay for Inhibitors of GCN5L2; GCN5L2 HAT assay, ThioGlo1 CoA-SH fluorescence; Potency, µM (series often up to 58.9 µM), hits mostly inhibitors; 390,000 tested, 0.21% active
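Titration-based screen in which CoA formation is detected via maleimide probe ThioGlo1 (50uM) turning fluorescent on thiol reaction; substrates H3(1-25) 75uM and acetyl-CoA 70uM, GCN5L2 20nM, 20 min incubation at room temperature.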
VDR inhibitor: Inhibitors of the vitamin D receptor (VDR): qHTS; Vitamin D3 receptor (Homo sapiens), P11473; VDR-SRC2-3 peptide fluorescence polarization, 2 h; Potency, µM, most hits filed as inhibitors; 400,000 tested, 0.93% active
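FP read-out; VDR + SRC2-3 coactivator peptide; 23 nl compound by pintool; 2 h RT incubation; reagents held at 4 deg C, protected from light.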
PLK1 PBD inh: qHTS for Inhibitors of PLK1-PDB (polo-like kinase 1 - polo-box domain): Primary Screen; Serine/threonine-protein kinase PLK1 (Homo sapiens), P53350; Plk1 PBD binding of FITC phosphopeptide, fluorescence polarization; Potency, µM, most hits filed as inhibitors; 360,000 tested, 2.8% active; also: series mostly up to about 57 µM; nearly all actives have a fitted effect of over 65% in size
TDP1 cell CPT: qHTS for Inhibitors of human tyrosyl-DNA phosphodiesterase 1 (TDP1): qHTS in cells in presence of CPT; Potency, µM (doses to about 46.2 µM), most hits filed as inhibitors; chicken DT40 Tdp1-/-;hTDP1 cells + 20 nM CPT, ATP luminescence, 48 h; 420,000 tested, 12% active; AID 686979, 2013; also: nearly all actives have a fitted effect of over 55% in size
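Chicken DT40 Tdp1-/- cells stably complemented with human TDP1 were seeded at 400 cells/well in medium containing 20 nM camptothecin, exposed to pin-transferred compounds, and grown at 37 °C for at least 48 hr. Viability was read as ATP luminescence.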
TDP1 block: qHTS Assay for Inhibitors of Tyrosyl-DNA Phosphodiesterase (TDP1); Tyrosyl-DNA phosphodiesterase 1 (Homo sapiens), Q9NUW8; recombinant TDP1, AlphaScreen DNA substrate cleavage; Potency, µM (titrated, usually from 130 µM), most hits filed as inhibitors; 350,000 tested, 0.28% active; AID 485290, 2010; also: nearly all actives have a fitted effect of over 40% in size
Target sequence (Q9NUW8 whole entry, looked up): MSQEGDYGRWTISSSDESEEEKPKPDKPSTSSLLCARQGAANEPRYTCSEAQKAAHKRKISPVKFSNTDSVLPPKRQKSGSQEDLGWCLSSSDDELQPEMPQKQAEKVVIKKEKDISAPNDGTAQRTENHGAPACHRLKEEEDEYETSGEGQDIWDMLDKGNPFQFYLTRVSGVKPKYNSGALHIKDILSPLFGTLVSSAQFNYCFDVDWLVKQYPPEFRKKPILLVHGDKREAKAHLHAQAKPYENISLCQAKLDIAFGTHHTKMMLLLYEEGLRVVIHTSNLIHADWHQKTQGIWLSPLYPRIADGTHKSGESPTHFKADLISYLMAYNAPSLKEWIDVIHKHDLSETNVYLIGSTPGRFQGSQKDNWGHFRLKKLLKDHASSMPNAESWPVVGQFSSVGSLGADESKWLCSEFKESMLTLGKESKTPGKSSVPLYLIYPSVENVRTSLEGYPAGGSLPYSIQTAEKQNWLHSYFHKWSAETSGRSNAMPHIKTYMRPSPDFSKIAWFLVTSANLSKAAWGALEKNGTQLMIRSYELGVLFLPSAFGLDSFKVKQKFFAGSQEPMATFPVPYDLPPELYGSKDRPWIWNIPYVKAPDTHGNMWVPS
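Steps: enzyme plus compound, 15 min RT; add biotin/phosphotyrosine-FITC oligonucleotide (15 nM final), react 5 min; add donor/acceptor beads (10 ug/ml final), 10 min; read AlphaScreen. Tdp1 at 1 nM final.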
Hits are given with their value; - = inactive; ? = inconclusive; . = not tested or not shown; [ ] = remark or other dose. Hits are enriched below; roughly 18% of the tested compounds scored in any of these assays. Calls follow the shape of the dose curve; as a rule, active = well fitted curve in the direction sought with a large enough effect; inconclusive = small, poorly fitted or top-dose-only effect, or another doubt; inactive = no such curve, though single readings can be large; an effect the other way counts as inactive or inconclusive.

SMILES	TDP1 cell noCPT	KAT2A inh	VDR inhibitor	PLK1 PBD inh	TDP1 cell CPT	TDP1 block
O=C(c1cc([N+](=O)[O-])ccc1N1CCCCC1)N1CCc2ccccc21	4.61µM	-	-	-	14.6µM	-
COc1ccc(C(=O)NC(C(=O)OCC(=O)Nc2sccc2C(N)=O)C(C)C)cc1 (stereo not given)	23µM	-	-	-	?	-
CCN1CCCC1CNC(=O)c1cc(COc2ccc(C)c(C)c2)on1 (stereo not given)	-	-	-	?	-	-
COC(=O)/C=C/C(=O)Nc1ccc(O)c(Cl)c1	?	-	-	-	?	-
O=C(Nc1ccc2c(c1)COC2=O)c1ccc(Cl)c(Cl)c1	-	-	-	-	-	-
COc1ccc2c(c1)CC(C(=O)N1CCC(C(N)=O)CC1)CO2 (stereo not given)	-	-	-	.	-	-
CCOc1ccccc1NC(=O)C(CC(C)C)NS(=O)(=O)c1ccc2c(c1)CCN2C(C)=O (stereo not given)	-	-	-	.	?	-
CN(C)c1ccc(/C=C/c2nc3ccccc3c(=O)[nH]2)cc1	10µM	-	-	-	21µM	.
OCC1=CC[N+]2(Cc3ccccc3)CCC(O)[C@@H]12 (stereo not given in full)	-[9.04 µM]	.	-	.	-[9.04 µM]	-
Cc1ccc(-c2ccnc(-n3ncc(C(=O)NC[C@@H]4CCCN5CCCC[C@H]45)c3C3CC3)n2)o1	-	.	.	.	-	.
Cc1ccc(CS(=O)(=O)CC(C)(O)c2ccc(Cl)cc2)cc1 (stereo not given)	-	-	-	-	-	.
CC(=O)OC[C@H]1O[C@@H](n2ccc(=O)[nH]c2=S)C(OC(C)=O)C1OC(C)=O (stereo not given in full)	-	-	-	-	-	-
O=S(=O)(NCc1ccccc1)c1ccc2[nH]c3c(c2c1)CCCCC3	20.6µM	-	-	.	?	-
NC(Cc1ccc(Cl)cc1)c1csc(Nc2ccc(C(F)(F)F)cn2)n1 (stereo not given)	9.2µM	.	.	-	9.2µM	.
Cc1nc2c(-c3ccccc3)c(C)[nH]n2c(=O)c1Cc1ccccc1	?	-	-	-	?	-
O=C(NCCc1ccccc1)c1sc2ncccc2c1-n1cccc1	?	-	-	.	26µM	-
OC(c1cccnc1)c1ccc2c(c1)CN(Cc1cccc3c1OCO3)CCO2 (stereo not given)	-	.	.	.	-[9.04 µM]	.
Nc1nc(SCC(=O)Nc2ccc(Br)cc2Br)n[nH]1	-	-	-	-	-	-
CC(=O)c1ccc(NC(=O)C(Cc2ccccc2)n2cccc2)cc1 (stereo not given)	?	-	?	13µM	?	-
CC(=O)c1cccc(NC(=O)CCCN2C(=O)COc3ccc(C)cc32)c1	?	-	-	.	18µM	-
CC(C)(C)C(=O)CSc1n[nH]c(-c2ccccc2)n1	?	.	.	.	-	.
FC(F)(F)c1cccc(-n2cc(-c3ccccc3)c3c(N4CCCCC4)ncnc32)c1	23.1µM	-	-	.	?	-
O=C(NCCCn1ccnc1)c1ccc(COc2ccccc2)o1	-	-	-	-	-	.
CCCCn1c(=O)[nH]c(=O)c2c1nc(Cn1ncc(Cl)c(Cl)c1=O)n2CCC	2.6µM	-	?	30µM	4.6µM	-
CCCCn1c(-c2ccc(F)c(F)c2)nc2cc3[nH]c(=O)c(C(C)C)nc3cc21	20.6µM	-	-	-	20.6µM	.
SMILES	TDP1 cell noCPT	KAT2A inh	VDR inhibitor	PLK1 PBD inh	TDP1 cell CPT	TDP1 block
O=C(C[C@@H]1C/C=C/CCCC(=O)O[C@H](c2ccccc2)CNC1=O)N[C@H](CO)Cc1ccccc1	?	-	-	-	?	-
NNC(=O)CNC(=O)Nc1n[nH]c(=S)s1	-	.	.	-	-	.
CCCN(CCC)CCNC(=O)C1CCN(c2nc3ccc(CC)cc3s2)CC1	6.5µM	-	-	.	8.2µM	-
COCC(=O)Nc1ccc([N+](=O)[O-])cc1C	-	-	-	-	-	-
Cc1cccc(C(=O)N=c2c(C#N)cc3c(=O)n4cccc(C)c4nc3n2Cc2ccco2)c1	?	-	-	-	20.6µM	15.8µM
COc1ccccc1C(=O)COC(=O)c1ccc(N(C)C)cc1	18µM	-	-	-	?	-
CCOc1ccc2[nH]c(=O)c(CN(CCc3ccccc3)C(=O)c3cnccn3)cc2c1	16µM	-	-	-	?	-
CC(C)c1ccc(NC(=O)C2CCCN(S(=O)(=O)c3ccc(Br)s3)C2)cc1 (stereo not given)	?	-	-	.	?	-
COc1cccc(C2=CC(c3ccc(C)cc3)n3ncnc3N2)c1 (stereo not given)	.	-	.	.	.	-
CCN(C(=O)CCCCC(=O)N(CC)c1ccccc1)c1ccccc1	18µM	.	-	-	?	.
COc1cccc(CNC(=O)C2CCN(S(=O)(=O)c3ccc(Br)s3)CC2)c1	-	-	-	-	-	-
NC(=O)C1CCN(c2ncnc3c2c(-c2ccccc2)cn3-c2ccccc2)CC1	?	-	-	-	?	-
CCOc1ccc(-c2nc(CSCC(=O)N3CCN(c4cccc(C(F)(F)F)c4)CC3)c(C)o2)cc1	10µM	-	-	.	21µM	-
O=C(O)CCc1ccc(-c2ccc(Br)cc2)o1	-	-	?	?	-	-
C=CCOc1c(CNn2nnnc2N)cccc1OC	-	-	-	-	-	-
COc1ccc(-c2cc(C(=O)Nc3ccc(O)cc3)c3ccccc3n2)cc1OC	1.5µM	-	-	-	10µM	-
Cc1cc(N2C(=O)C(O)=C(C(=O)c3cc4ccccc4o3)C2c2ccc(OC(C)C)cc2)no1 (stereo not given)	16µM	?	-	?	?	-
COc1ccc2cc(C(=O)NCc3ccc4c(c3)CCN4C(=O)c3ccccc3)[nH]c2c1	-	-	-	.	-	-
Cn1cccc1C(=O)N1CCC2(CC1)CCN(c1ccc(-c3ccccc3)cc1)CC2	8.2µM	-	-	.	9.2µM	.
CCOC(=O)C1=CCC(c2ccc(Cl)cc2)N(S(=O)(=O)c2ccc(C)cc2)C1 (stereo not given)	18µM	.	.	-	23µM	.
Cc1c(C(=O)NCc2cccc(Cl)c2)sc2ncnc(N(C)C3CCCCC3)c12	?	-	-	.	21µM	-
CN(C)c1nc(N)ncc1-c1ccc(Oc2ccccc2)cc1	-	-	-	-	-	.
COc1ccc(Cl)cc1C(=O)Nc1ccccc1N1CCN(C(=O)C(C)C)CC1	18µM	-	-	-	29µM	-
